From the supplement of paper PMC4166925
± gives the standard deviation of the averaged measurements. Over roughly 33,000 sequences, “E-score (dimensionless, -0.5 to 0.5)” has its median near -0.049; the highest 2% begin near 0.37. The full list was thinned out, with the highest values kept by preference.

Each sequence was assayed on T1, PmTbr T-box DNA-binding domain (GST fusion) (assay: PBM E-score of 8-mer (E-score (dimensionless, -0.5 to 0.5)); Tbr is Tbrain of the sea star Patiria miniata (Pm) or the sea urchin Strongylocentrotus purpuratus (Sp); higher = stronger binding preference). Details: the construct has about 5 more residues each side.
T1 sequence: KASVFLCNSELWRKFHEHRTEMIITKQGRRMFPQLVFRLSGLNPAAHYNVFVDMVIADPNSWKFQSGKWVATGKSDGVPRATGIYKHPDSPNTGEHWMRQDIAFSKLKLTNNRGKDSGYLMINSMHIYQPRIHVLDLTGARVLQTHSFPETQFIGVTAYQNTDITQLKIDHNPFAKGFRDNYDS
Method: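 Universal protein-binding microarray (Agilent AMADID 016060, 60-bp probes with a 35-bp variable region) incubated with 200 nM GST-fused Patiria miniata Tbr T-box DNA-binding domain (residues 272-466) in PBS pH 7.5. Scored for every ungapped 8-mer (given with its reverse complement) by the Universal PBM Analysis Suite as E-score (modified Wilcoxon-Mann-Whitney enrichment, range -0.5 to 0.5; >0.45 counts as bound) and Z-score of median probe intensity. Two replicate arrays (datasets 1 and 2).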

Row | Sequence | PBM E-score of 8-mer
1 | ACTCGCAG | 0.0856 ± 0.036
2 | CTTTCGCA | 0.411 ± 0.015
3 | GCACAGGA | -0.162 ± 0.05
4 | AGCAGGTG | 0.414 ± 0.026
5 | CTTAAGAC | -0.218 ± 0.055
6 | CCCCAGAC | -0.109 ± 0.082
7 | AGCACCTG | 0.415 ± 0.0079
8 | ACACGTGG | 0.307 ± 0.022
9 | CTTGACAA | 0.328 ± 0.0034
10 | CGATCTAG | 0.025 ± 0.0082
11 | AGTCGCAA | 0.147 ± 0.026
12 | CTTCGCCC | -0.0791 ± 0.096
13 | TACTACGA | 0.0382 ± 0.023
14 | ACGTGCGG | 0.191 ± 0.05
15 | ATACCCTG | -0.154 ± 0.04
16 | GGTGTTTA | 0.399 ± 0.015
17 | AGCGACAC | 0.317 ± 0.054
18 | GCGTGTAA | 0.0292 ± 0.033
19 | GGCTTCAA | -0.121 ± 0.014
20 | AGAGTTGA | 0.0684 ± 0.016
21 | ACCTCACA | 0.423 ± 0.0099
22 | ACGTGTCA | 0.4563 ± 0.0033
23 | AGGCGTTC | 0.0817 ± 0.053

Row | Sequence | PBM E-score of 8-mer
24 | AGCGAATA | 0.0489 ± 0.053
25 | ACCGACAT | 0.0334 ± 0.031
26 | GGTGCTTA | 0.0849 ± 0.048
27 | ATGGCACC | 0.387 ± 0.011
28 | AAAGGTGG | 0.234 ± 0.084
29 | GACAACAC | 0.391 ± 0.014
30 | TCTTGTCA | 0.207 ± 0.023
31 | ATGTGTCC | 0.0956 ± 0.026
32 | ATGGTGTA | 0.104 ± 0.021
33 | AGGCGTTG | 0.369 ± 0.0053
34 | CACACTGC | 0.168 ± 0.039
35 | CGGTGGTA | -0.00583 ± 0.042
36 | AAAGTGAC | 0.392 ± 0.012
37 | ACAATGTC | -0.048 ± 0.0089
38 | AGACAGGC | -0.103 ± 0.03
39 | TACACCTA | 0.371 ± 0.026
40 | AGTTCTTG | -0.0105 ± 0.0029
41 | AGGCGACC | -0.13 ± 0.17
42 | CTGTCACA | 0.4 ± 0.0052
43 | GCTGACCC | -0.159 ± 0.14
44 | GAGGTGCC | 0.409 ± 0.03
45 | ACTAGTCA | 0.164 ± 0.044
46 | AGAGTTAT | -0.0216 ± 0.013

Row | Sequence | PBM E-score of 8-mer
47 | AGCATCCC | -0.136 ± 0.039
48 | GTAGAACA | -0.0515 ± 0.048
49 | ACGTGAGA | 0.349 ± 0.0086
50 | GTGCTAGA | 0.382 ± 0.0098
51 | AGTGACGA | 0.358 ± 0.016
52 | AACAGCCC | -0.015 ± 0.027
53 | CGCAACAG | 0.0766 ± 0.031
54 | CTGGTGTC | 0.341 ± 0.023
55 | GCACCCCC | 0.226 ± 0.047
56 | ACGCGACG | 0.237 ± 0.016
57 | CGTGTCAA | 0.4335 ± 0.00096
58 | AACAGTGC | 0.0577 ± 0.058
59 | AGTAACAG | 0.037 ± 0.085
60 | CCGGTGAG | 0.0229 ± 0.12
61 | ACACATTG | 0.39 ± 0.017
62 | GTCAGTGA | 0.122 ± 0.036
63 | GCGGTTAC | -0.0207 ± 0.021
64 | CACTCTAG | 0.223 ± 0.0029
65 | CTGACGAA | 0.0955 ± 0.048
66 | GGTGCGAC | 0.462 ± 0.017
67 | GGCTGGAA | -0.127 ± 0.064
68 | CACGTGTA | 0.2502 ± 0.00031
69 | GATAACAC | 0.4169 ± 0.0014

Row | Sequence | PBM E-score of 8-mer
70 | AACGCCTA | 0.279 ± 0.034
71 | GGACACAC | 0.101 ± 0.0014
72 | AGGTGACA | 0.4826 ± 0.00079
73 | CTAGGTAA | -0.173 ± 0.055
74 | CAACACGA | 0.161 ± 0.015
75 | ATTGTCAA | 0.248 ± 0.039
76 | ACCATTAA | -0.0404 ± 0.015
77 | AACACCCC | 0.433 ± 0.0072
78 | GCACCCGA | 0.15 ± 0.0018
79 | ATGTTGAA | -0.107 ± 0.017
80 | AAGTGCGC | 0.138 ± 0.026
81 | ACACCCGA | 0.422 ± 0.012
82 | ATGGAGGA | -0.217 ± 0.015
83 | AGTTGTGA | 0.387 ± 0.017
84 | ACTGCTGA | 0.181 ± 0.035
85 | CGACACCG | 0.273 ± 0.033
86 | GTACTTAA | -0.16 ± 0.011
87 | CTTCTATC | -0.198 ± 0.025
88 | GAGCACCA | -0.0664 ± 0.018
89 | AATTCTAA | -0.128 ± 0.086
